# Hit rate of the full screen: of about 5,500 compounds, about 2,000 (36%) were called active. Inconclusive results (about 18%) are left out. The list shows a part of the results. Unmarked numbers belong to inactive results. Cut-off read from the data, not from the text of the source: active = normalized growth mostly below about 0.91 (no sharp cut-off); inconclusive = no clear call, values can overlap the other calls; inactive = mostly above about 0.92.
# Test: chemical genetic growth profiling, strain panel (AID 1159580);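 note: tested at 20 µM; growth read once vehicle control cultures reached saturation at 30 °C; 1 = growth at the plate median or of vehicle wells; lower values mean less growth of the strain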
# Details: growth OD
# [1] = S. cerevisiae deletion strains, locus YAL013W, strain DEP1, stronger effect = lower value
# [2] = S. cerevisiae deletion strains, locus YBR229C, strain ROT2, stronger effect = lower value
# [3] = S. cerevisiae deletion strains, locus YDL101C, strain DUN1, stronger effect = lower value
# [4] = S. cerevisiae deletion strains, locus YDL134C, strain PPH21, stronger effect = lower value
# [5] = S. cerevisiae deletion strains, locus YDR150W, strain NUM1, stronger effect = lower value
# [6] = S. cerevisiae deletion strains, locus YEL061C, strain CIN8, stronger effect = lower value
# [7] = S. cerevisiae deletion strains, locus YGR078C, strain PAC10, stronger effect = lower value
# [8] = S. cerevisiae deletion strains, locus YHR030C, strain SLT2, stronger effect = lower value
# [9] = S. cerevisiae deletion strains, locus YHR087W, strain rtc3, stronger effect = lower value
# [10] = S. cerevisiae deletion strains, locus YJL187C, strain SWE1, stronger effect = lower value
# [11] = S. cerevisiae deletion strains, locus YJR043C, strain POL32, stronger effect = lower value
# [12] = S. cerevisiae deletion strains, locus YJR075W, strain HOC1, stronger effect = lower value
# [13] = S. cerevisiae deletion strains, locus YLR039C, strain RIC1, stronger effect = lower value
# [14] = S. cerevisiae deletion strains, locus YLR058C, strain SHM2 (second series), stronger effect = lower value
# [15] = S. cerevisiae deletion strains, locus YLR085C, strain ARP6, stronger effect = lower value
# [16] = S. cerevisiae deletion strains, locus YLR262C, strain YPT6, stronger effect = lower value
# [17] = S. cerevisiae deletion strains, locus YML094W, strain GIM5, stronger effect = lower value
# [18] = S. cerevisiae deletion strains, locus YMR219W, strain ESC1, stronger effect = lower value
# [19] = S. cerevisiae deletion strains, locus YMR263W, strain SAP30, stronger effect = lower value
# [20] = S. cerevisiae deletion strains, locus YNL153C, strain GIM3, stronger effect = lower value
# [21] = S. cerevisiae deletion strains, locus YNL298W, strain CLA4 (second series), stronger effect = lower value
# [22] = S. cerevisiae deletion strains, locus YNL322C, strain KRE1, stronger effect = lower value
# [23] = S. cerevisiae deletion strains, locus YNR030W, strain Alg12, stronger effect = lower value
# [24] = S. cerevisiae deletion strains, locus YPL055C, strain LGE1, stronger effect = lower value
# [25] = S. cerevisiae deletion strains, locus YPL241C, strain CIN2, stronger effect = lower value
# [26] = S. cerevisiae deletion strains, locus YPR135W, strain CTF4, stronger effect = lower value
# [27] = S. cerevisiae strains, strain wild type, stronger effect = lower value
compound,measurement,setting,value
C/C(=N/O)c1sc2nc(C(F)(F)F)nn2c1C,normalized growth,[1],0.954
same,normalized growth,[2],0.957
same,normalized growth,[3],1.01
same,normalized growth,[4],0.966
same,normalized growth,[5],0.975
same,normalized growth,[6],0.981
same,normalized growth,[7],0.956
same,normalized growth,"S. cerevisiae deletion strains, locus YGR229C, strain SMI1, stronger effect = lower value",0.982
same,normalized growth,[8],0.89
same,normalized growth,[9],0.961
same,normalized growth,[10],0.974
same,normalized growth,[11],0.977
same,normalized growth,[12],0.997
same,normalized growth,[13],0.795
same,normalized growth,[14],0.953
same,normalized growth,[15],1.05
same,normalized growth,[16],0.86
same,normalized growth,[17],0.943
same,normalized growth,[18],0.963
same,normalized growth,[19],0.964
same,normalized growth,[20],1
same,normalized growth,[21],0.99
same,normalized growth,[22],0.962
same,normalized growth,[23],0.989
same,normalized growth,[24],0.96
same,normalized growth,[25],1.02
same,normalized growth,[26],0.851
same,normalized growth,[27],0.962
C=CC1(C)CC(=O)C2(O)C(C)(O1)C(OC(C)=O)C(O)C1C(C)(C)CCC(O)C12C (stereo unspecified),normalized growth,"S. cerevisiae deletion strains, locus YAL040C, strain CLN3, stronger effect = lower value",0.968
same,normalized growth,"S. cerevisiae deletion strains, locus YCL061C, strain MRC1 (second series), stronger effect = lower value",0.985
same,normalized growth,[5],1
same,normalized growth,"S. cerevisiae deletion strains, locus YDR363W, strain ESC2, stronger effect = lower value",0.969
same,normalized growth,"S. cerevisiae deletion strains, locus YER002W, strain NOP16, stronger effect = lower value",0.986
same,normalized growth,[7],0.996
same,normalized growth,[12],0.992
same,normalized growth,[20],1.02
same,normalized growth,"S. cerevisiae deletion strains, locus YNL175C, strain NOP13, stronger effect = lower value",1.02
same,normalized growth,"S. cerevisiae deletion strains, locus YNL197C, strain WHI3, stronger effect = lower value",0.994
same,normalized growth,"S. cerevisiae deletion strains, locus YNL224C, strain SQS1, stronger effect = lower value",0.99
same,normalized growth,[22],0.985
same,normalized growth,"S. cerevisiae deletion strains, locus YOR083W, strain WHI5 (second series), stronger effect = lower value",1.01
same,normalized growth,[24],0.994
same,normalized growth,[25],0.998
CSc1nc2cc(Oc3cccc(Cl)c3Cl)c(Cl)cc2[nH]1,normalized growth,[8],0.11 (active)
same,normalized growth,"S. cerevisiae deletion strains, locus YHR079C, strain IRE1, stronger effect = lower value",0.119 (active)
same,normalized growth,"S. cerevisiae deletion strains, locus YJL095W, strain BCK1, stronger effect = lower value",0.114 (active)
same,normalized growth,"S. cerevisiae deletion strains, locus YJR066W, strain TOR1, stronger effect = lower value",0.0117 (active)
same,normalized growth,"S. cerevisiae deletion strains, locus YLR113W, strain HOG1, stronger effect = lower value",0.156 (active)
same,normalized growth,"S. cerevisiae deletion strains, locus YNL183C, strain NPR1, stronger effect = lower value",0.000876 (active)
same,normalized growth,"S. cerevisiae deletion strains, locus YOR231W, strain MKK1, stronger effect = lower value",0.125 (active)
same,normalized growth,"S. cerevisiae deletion strains, locus YPL256C, strain CLN2, stronger effect = lower value",0.138 (active)
CSc1nc2ccccc2[nH]1,normalized growth,[1],0.987
same,normalized growth,[2],0.996
same,normalized growth,"S. cerevisiae deletion strains, locus YCL061C, strain MRC1, stronger effect = lower value",0.992
same,normalized growth,[3],0.999
same,normalized growth,[4],0.948
same,normalized growth,[5],1.02
same,normalized growth,[6],0.936
same,normalized growth,[7],0.99
same,normalized growth,[8],1.03
same,normalized growth,[9],0.969
same,normalized growth,[10],0.973
same,normalized growth,[11],1
same,normalized growth,[12],0.956
same,normalized growth,"S. cerevisiae deletion strains, locus YKL190W, strain CNB1, stronger effect = lower value",0.984
same,normalized growth,[13],1.01
same,normalized growth,[14],0.983
same,normalized growth,[15],0.895
same,normalized growth,[16],1.01
same,normalized growth,[17],0.96
same,normalized growth,[18],0.99
same,normalized growth,[19],1.02
same,normalized growth,"S. cerevisiae deletion strains, locus YMR307W, strain GAS1, stronger effect = lower value",0.89
same,normalized growth,[20],1.02
same,normalized growth,[21],0.95
same,normalized growth,[22],0.977
same,normalized growth,[23],0.923
same,normalized growth,[24],1.03
same,normalized growth,[25],0.944
same,normalized growth,[26],0.973
same,normalized growth,[27],0.981

# Reference: PubChem BioAssay AID1159580 (chemical genetic matrix, 2015)
